Our source for the inhibition values is ChEMBL document CHEMBL3433997, “St. Jude Leishmania screening dataset” (2016).

Where “and” joins values, the source holds several entries; their conditions need not be identical. Equal entries are not always repeated.

Common to all, as to format: functional
Assay [1] concerns the target Solute carrier family 2, facilitated glucose transporter member 1 (Homo sapiens) (UniProt P11166). The assay can be described thus: ST_JUDE_LEISH: Cytotoxicity at 2uM final concentration against transgenic Leishmania Mexicana promastigotes LmGLUT1 that are glucose transport deficient and complemented with the human glucose transporter GLUT1. Activity is measured by DNA content using SYBR green in vitro.

The target of assay [2] is Hexose transporter 1 (Plasmodium falciparum) (UniProt O97467). The assay can be described thus: ST_JUDE_LEISH: Cytotoxicity at 2uM final concentration against transgenic Leishmania Mexicana promastigotes LmPfHT that are glucose transport deficient and complemented with the Plasmodium falciparum hexose transporter. Activity is measured by DNA content using SYBR green in vitro.

For assay [3], the target named is Glucose transporter (Leishmania mexicana) (UniProt O61059). The assay can be described thus: ST_JUDE_LEISH: Cytotoxicity at 2uM final concentration against transgenic Leishmania Mexicana promastigotes LmGT2 that are glucose transport deficient and complemented with the L. Mexicana glucose transporter 2. Activity is measured by DNA content using SYBR green in vitro.

Sequence of Solute carrier family 2, facilitated glucose transporter member 1 (Homo sapiens) (P11166 whole entry): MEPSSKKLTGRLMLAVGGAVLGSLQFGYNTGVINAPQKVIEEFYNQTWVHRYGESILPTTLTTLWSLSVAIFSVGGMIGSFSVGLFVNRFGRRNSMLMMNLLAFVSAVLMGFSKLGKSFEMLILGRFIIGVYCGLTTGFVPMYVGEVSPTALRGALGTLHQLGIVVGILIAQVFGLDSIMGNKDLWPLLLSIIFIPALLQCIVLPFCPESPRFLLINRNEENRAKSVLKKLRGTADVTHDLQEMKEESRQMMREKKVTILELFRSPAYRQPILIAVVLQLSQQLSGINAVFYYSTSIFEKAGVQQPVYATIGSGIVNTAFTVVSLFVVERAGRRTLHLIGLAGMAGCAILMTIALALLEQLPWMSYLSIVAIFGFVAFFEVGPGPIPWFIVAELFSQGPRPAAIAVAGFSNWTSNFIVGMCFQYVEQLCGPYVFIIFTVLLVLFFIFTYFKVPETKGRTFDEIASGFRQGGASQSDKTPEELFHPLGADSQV

`O=C(/C=C/c1cc(C(F)(F)F)ccc1F)N1CCC(CN2CCC(c3c[nH]c4ccccc34)CC2)CC1`: the inhibition (usually the change of the read-out against control, counted positive when it falls) in assay [1] was 1.52%; in assay [2], 1.34%; in assay [3], -1.26%.

`CO/C(=C\C=C\c1cc2cc(Cl)c(Cl)cc2[nH]1)C(=O)N[C@H]1CN2CCC1CC2`: the inhibition is 0.86% in assay [1], -0.23% in assay [2] and -0.34% in assay [3].

For `Cc1ccc(C2(O)CC3CCC(C2)N3C)cc1` (stereo unspecified), the values for the inhibition in assay [1], in assay [2] and in assay [3] were 2.44%, 2.72% and 3.25%, respectively.

Take `O=C(/C=C/c1ccc(Cl)c(Cl)c1)N1CCC(CN2CCC(c3c[nH]c4cc(C(F)(F)F)ccc34)CC2)CC1`: the inhibition is 2.28% in assay [1], 3.35% in assay [2] and -0.87% in assay [3].

On to `Cc1ccc2c(C3=CCN(CCCCC4(C)C(=O)Nc5ccccc54)CC3)c(C)[nH]c2c1` (stereo unspecified), for which the inhibition in assay [1] is 0.29%; in assay [2], 0.34%; in assay [3], -0.56%.

As to `Cc1[nH]c2ccc(O)cc2c1C1CCN(CC2CCC(NC(=O)/C=C/c3c(Cl)cccc3Cl)CC2)CC1` (stereo unspecified), the results for the inhibition in assay [1], in assay [2] and in assay [3] were 1.67%, 0.48% and 3.62%, respectively.

With `COc1cc(/C=C/C(=O)NC2CCC(CN3CCC(c4c[nH]c5ccccc45)CC3)CC2)ccc1O` (stereo unspecified), the inhibition in assay [1] is 0.32% and 3.25%; in assay [2], 1.97% and 2.79%; in assay [3] it was 1.02% and 1.53%.

As for `CC(Cc1ccc(OCc2ccc(CCN(C)C)cc2)cc1)NCCc1cccc(Cl)c1` (stereo unspecified), the inhibition is 1.8% in assay [1], 0.77% in assay [2] and -2.69% in assay [3].

Regarding `COc1ccc(OC)c(C(O)CNC(C)C)c1` (stereo unspecified), the inhibition in assay [1] was 1.92%; in assay [2] it was 2.47%; in assay [3], 0.42%.

In the case of `O=C(Nc1ccc(CN2CCC(c3c[nH]c4ccc(O)cc34)CC2)cc1)c1ccc(-c2ccccc2)cc1`, the inhibition was found to be 5.73% in assay [1], 3.85% in assay [2] and 5.18% in assay [3].

In the case of `OC(CNC1CCCCC1)c1ccc(Cl)c(Cl)c1` (stereo unspecified), the inhibition was -1.03% in assay [1], -0.96% in assay [2] and -0.95% in assay [3].

Turning to `C[C@H](Cc1ccc(OCCCCCCOc2ccccc2)cc1)NC[C@@H](O)c1cc(Br)no1`, the results for the inhibition in assay [1], in assay [2] and in assay [3] were 2.44%, 0.72% and -0.07%, respectively.

In the case of `O=C(NC1CCC(CN2CCC(c3c[nH]c4ccccc34)CC2)CC1)NC12CC3CC(CC(C3)C1)C2` (stereo unspecified), the inhibition amounted to 3.42% in assay [1], 3.16% in assay [2] and 1.41% in assay [3].

For the molecule `Cc1cc(N(C)C2CCN(C)CC2)nc(Nc2ccc(Br)cc2)n1`, the inhibition is 3.64% in assay [1], 6.94% in assay [2] and 1.93% in assay [3].

With `COc1ccc(CC(C)NCC(O)c2cccc(Cl)c2F)cc1` (stereo unspecified), the inhibition in assay [1] was 1.96%; in assay [2], -0.19%; in assay [3], 0.32%.

Take `Cc1ccc2[nH]cc(C3CCN(CC4CCC(NC(=O)/C=C/c5ccc(Cl)c(Cl)c5)CC4)CC3)c2c1` (stereo unspecified): the inhibition was 4.11% and 12% in assay [1]; 3.18% and 11.1% in assay [2]; -1.76% and 10.5% in assay [3].

Consider `CC[C@H]1CN2CC[C@@H]1C[C@H]2[C@H](O)c1cc(N2CCC(N3CCCCC3)CC2)nc2ccc(OC)cc12`, for which the inhibition in assay [1] is 1.26%; in assay [2], 4.69%; in assay [3], -0.04%.

With `N#Cc1c(Cl)cccc1Oc1ccc(S(=O)(=O)N2CCC(CN3CCC(c4c[nH]c5ccccc45)CC3)CC2)cc1`, the results for the inhibition in assay [1], in assay [2] and in assay [3] were 1.64%, -0.14% and -0.73%, respectively.

Turning to `COc1ccc(NC(=S)NC(NC(=O)CF)C(Cl)(Cl)Cl)cc1[N+](=O)[O-]` (stereo unspecified), the inhibition in assay [1] was 3.05%; in assay [2], -3.38%; in assay [3] it was -1.65%.

For `Cc1ccc(CC(C)NCC(O)c2cccc(Cl)c2)cc1F` (stereo unspecified), the inhibition is 9.84% in assay [1], 9.76% in assay [2] and 9.69% in assay [3].

Turning to `O=C(CC1CCCC1)N(CC1CCN(Cc2ccc(C(F)(F)F)cc2)CC1)c1ccc(N2CCOCC2)c(F)c1`, the inhibition in assay [1] was 13.5%; in assay [2], 10.9%; in assay [3], 14%.

`CC(C)n1ncc2c(C(=O)Nc3ccc(C#N)c(Cl)c3)cc(C3CC3)nc21`: the inhibition in assay [1] stood at 2.24%; in assay [2] it was 1.01%; in assay [3] it was 3.4%.

With `COc1cccc(C(=O)C2CC2CN2CC=C(c3c[nH]c4cccc(Br)c34)CC2)c1` (stereo unspecified), the figures for the inhibition in assay [1], in assay [2] and in assay [3] were 1.59%, 1.08% and -0.34%, respectively.

In the case of `Cc1ccc(-n2nc(C)c3c2NC(=O)CSC3c2ccsc2)cc1` (stereo unspecified), the figures for the inhibition in assay [1], in assay [2] and in assay [3] were 9.48%, 13.5% and 11%, respectively.

On to `Cc1ccc2c(C3=CCN(CCCCC4(C)C(=O)Nc5c(F)cccc54)CC3)c(C)[nH]c2c1` (stereo unspecified), for which the inhibition in assay [1] came out at 2.71%; in assay [2] it was 1.48%; in assay [3], 1.63%.

As for `CCC1(C)CC(CCNCc2ccccc2O)(c2ccc(C)cc2)CCO1` (stereo unspecified), the inhibition in assay [1] is -0.22%; in assay [2] it was -2.9%; in assay [3], -0.15%.

Turning to `O=C(NCC(=O)N1CCC[C@H]1C(=O)O)[C@@H](Cc1ccccc1)NC(=O)[C@@H]1CCCN1C(=O)CCCc1ccc(O)cc1`, the values for the inhibition in assay [2] and in assay [3] were -1.36% and -1.68%, respectively.

For the molecule `CCc1nc(N)nc(N)c1-c1cccc(Cl)c1`, the inhibition in assay [1] is 2.71%; in assay [2] it was 2.32%; in assay [3] it was 3.02%.

Consider `O=C(/C=C/c1ccc(Cl)c(Cl)c1)NCc1ccc(CN2CCC(c3c[nH]c4ccccc34)CC2)cc1`, for which the inhibition in assay [1] came out at 2.64%; in assay [2], 2.44%; in assay [3], 0.41%.

`CC(=O)C1(c2ccccc2)CCN(CCC2(c3ccc(Cl)c(Cl)c3)CN(C(=O)Nc3cccc(C(F)(F)F)c3)CCO2)CC1` (stereo unspecified): the inhibition in assay [1] was determined as 7.51%; in assay [2], 4.19%; in assay [3], 3.14%.

For `Cc1ccc(C[C@@H](C)NC[C@H](O)c2cccc(C(F)(F)F)c2)cc1`, the inhibition was found to be 3.18% in assay [1], 3.1% in assay [2] and 2.92% in assay [3].

For the molecule `O=C(NC1CCC(CN2CCC(c3c[nH]c4ccccc34)CC2)CC1)c1ccc(-c2cc(C(F)(F)F)ccc2Cl)o1` (stereo unspecified), the figures for the inhibition in assay [1], in assay [2] and in assay [3] were 4%, 6.53% and 3.83%, respectively.

For `CC(Cc1ccc(-c2nc3ccccc3[nH]2)cc1)NCC(O)c1cccc(C(F)(F)F)c1` (stereo unspecified), the inhibition is 1.35% in assay [1], -1.73% in assay [2] and -0.37% in assay [3].

On to `CCOC(C(=O)OCC1CCCN1C)(c1ccccc1)c1ccccc1` (stereo unspecified), for which the inhibition is 1.35% in assay [1], -0.09% in assay [2] and 0.01% in assay [3].
